# Measured values from publication PMC7819943, “Rice protein-binding microarrays: a tool to detect cis-acting elements near promoter regions in rice”.
# Whole data set: some 68,000 sequences, median “fluorescence intensity (a.u.)” near 9,100, cut for the highest 2% near 16,000. Shown is part of a subset that was picked to be rich in the highest values.
# Molecular target: OsWRKY34 (Oryza sativa, UniProt Q0JBA9 1-250)
# Test: protein-binding microarray (RPBM); PBS, 2% BSA, 51.3 ng/ul salmon testes DNA, 50 uM zinc acetate, 200 nM TF, 25 C, 1 h; high values mean tight binding
# Details: protein: recombinant; tags: N-terminal polyhistidine and DsRed monomer fusion (pET32a); label: CyDye5-dUTP incorporated in the synthesized complementary strand; 3' TTTTT single-stranded linker to array surface; dsDNA, one strand shown
# How it was run: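 Binding signal is defined as the fluorescence intensity of each feature in arbitrary units, read on an Axon 4000B scanner. Transcription factors with N-terminal polyhistidine and DsRed fusions came from E. coli BL21-CodonPlus and were purified on Ni–NTA. They were incubated at 200 nM for 1 h at 25 °C on a custom Agilent array that had been made double-stranded with Cy5-dUTP, with 50 µM zinc acetate present, and the array was washed.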
# Chain of OsWRKY34 (Q0JBA9 entry or part of it): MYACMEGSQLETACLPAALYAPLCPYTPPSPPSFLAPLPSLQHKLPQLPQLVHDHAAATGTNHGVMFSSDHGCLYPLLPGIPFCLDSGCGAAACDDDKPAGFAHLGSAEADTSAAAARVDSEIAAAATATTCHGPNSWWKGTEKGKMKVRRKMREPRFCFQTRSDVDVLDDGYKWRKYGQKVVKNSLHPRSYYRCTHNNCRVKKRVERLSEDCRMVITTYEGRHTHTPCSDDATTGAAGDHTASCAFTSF
row,Sequence,binding signal
1,ATTCGATTTTCTTGCACCTAAACACATGCAACCCATCATTCGGAGTCACCTAGTGCAG,10100 fluorescence intensity (a.u.)
2,GTGTCCTTTTCTTTTTTTTCTTCTTTTCTTTTTCTTTTTCCGGAGTCACCTAGTGCAG,9510 fluorescence intensity (a.u.)
3,TTCGTGTTTTGCTGGAGTTGGAGTTGCTGCATTGGGTTTACGGAGTCACCTAGTGCAG,10700 fluorescence intensity (a.u.)
4,GCTACATCAGCGGCGGAGGTGGAGGTGGAGGGGTAAGGTGCGGAGTCACCTAGTGCAG,11600 fluorescence intensity (a.u.)
5,CCAACCACTCCATCATCATTCGCAATCCAATCTCGCTCTTCGGAGTCACCTAGTGCAG,9230 fluorescence intensity (a.u.)
6,TTACTCCTGGACCAGCATTGCTACAACTATCATTTTCTCCCGGAGTCACCTAGTGCAG,9840 fluorescence intensity (a.u.)
7,ATCATTTCGCACATTAACTCTCTCTCTCTCTCTCCATTTTCGGAGTCACCTAGTGCAG,15200 fluorescence intensity (a.u.)
8,GTCACTCCTACTCCCGCCACCACCGGCCCAATGGCGCCCCCGGAGTCACCTAGTGCAG,9660 fluorescence intensity (a.u.)
9,TAATGTATGACGTCGTTGACTTTTTGTTAAACGTTTGATCCGGAGTCACCTAGTGCAG,15600 fluorescence intensity (a.u.)
10,CACCTGCCTCCTCCTACCACCAGCCGCCGCCGACGACTAACGGAGTCACCTAGTGCAG,8550 fluorescence intensity (a.u.)
11,TTTTCTTTTTCAATGTATGATTCTGTTGACTTTTCAGATACGGAGTCACCTAGTGCAG,11600 fluorescence intensity (a.u.)
12,ATTAGGGATAACCGTCACTGTTTGTTGCTGTTTTTATGTTCGGAGTCACCTAGTGCAG,9960 fluorescence intensity (a.u.)
13,CCCGGCCGCTCTCTCCGGGTGGGGTGGTGGGTGGCAAGGGCGGAGTCACCTAGTGCAG,21100 fluorescence intensity (a.u.)
14,TCTCGTGTTCCTCTTCACTACCACTTCTAGAAGCTTCCTCCGGAGTCACCTAGTGCAG,8020 fluorescence intensity (a.u.)
15,CTAGTTTTGGTCTTGTGATAGGTTATTTGCTTACGATTATCGGAGTCACCTAGTGCAG,9430 fluorescence intensity (a.u.)
16,CGCCCCTCCCCTTTGGCGCCGCCGCGCCTGCGTTGACCCTCGGAGTCACCTAGTGCAG,8230 fluorescence intensity (a.u.)
17,GCCGGCGCCGGTGGCGTGCGGTCGTGGGCGGGAGGTGGTGCGGAGTCACCTAGTGCAG,12300 fluorescence intensity (a.u.)
18,TGGAGGGGAGTGGGATCGCGATCACGGGTGGGGCGTCGGACGGAGTCACCTAGTGCAG,13100 fluorescence intensity (a.u.)
19,AAAAGCCGGTCTCCTTCATCTTCCCGTCCGTAAACCCTAACGGAGTCACCTAGTGCAG,10600 fluorescence intensity (a.u.)
20,CTCTACTTCTAATATTCCTTATTTTTTTAATTCCGAATTTCGGAGTCACCTAGTGCAG,8800 fluorescence intensity (a.u.)
21,AGTAGTCTCCGTCTTCGTCCTCTTCCTTCTTGTTTAATAACGGAGTCACCTAGTGCAG,8930 fluorescence intensity (a.u.)
22,CTGGGTGTGGGTGTGGGTCTGGGTCTGGGTGGAAGAGGAACGGAGTCACCTAGTGCAG,21200 fluorescence intensity (a.u.)
23,ACTTTCTTTTTGGGCCTGAAACCACGACGGCCCTTTGTTCCGGAGTCACCTAGTGCAG,8760 fluorescence intensity (a.u.)

row,Sequence,binding signal
1,GTCGTCCAATGGCATGCCTCGCCCTGATTTTTATCGGGCCCGGAGTCACCTAGTGCAG,12700 fluorescence intensity (a.u.)
2,GGTGGTGTTGTTGGTGGTGCAGTTCTTGGAGTCACATGGTCGGAGTCACCTAGTGCAG,10300 fluorescence intensity (a.u.)
3,TTTGCAACATTTGATTACTCGTCTTATTTAATTTTTTTTTCGGAGTCACCTAGTGCAG,8230 fluorescence intensity (a.u.)
4,GGCCTCATTCTGGGATCGTTTTATGGTGGGGTTATCGTTACGGAGTCACCTAGTGCAG,20600 fluorescence intensity (a.u.)
5,AATGGTCAAACACGTATTTAAAAAGTCAACGGTGTCAAACCGGAGTCACCTAGTGCAG,14100 fluorescence intensity (a.u.)
6,GACACCGTTAACTTTTTAGCATATGTTTGACCGTTCGTCTCGGAGTCACCTAGTGCAG,10600 fluorescence intensity (a.u.)
7,GACGCCGTTGACTTTTTATCACATATTTGACCGTTCGTCTCGGAGTCACCTAGTGCAG,20400 fluorescence intensity (a.u.)
8,GAGGCTGGGCTGGGCGGGCGTATCGTTCCTGCTCCCGGAGCGGAGTCACCTAGTGCAG,25400 fluorescence intensity (a.u.)
9,CTGAAAATTTTGTGCGCTCACACCATGTGCTACATTTGTCCGGAGTCACCTAGTGCAG,10700 fluorescence intensity (a.u.)
10,GTGTCATTCTCCTCACACGCCGGTCTCCATGAGCGAGTTTCGGAGTCACCTAGTGCAG,8110 fluorescence intensity (a.u.)
11,GGCGGTGGCGGTGACGGTGGAGGTGGAGGCGGTGTGGCATCGGAGTCACCTAGTGCAG,8420 fluorescence intensity (a.u.)
12,CATTTAAATCGCCATCACTCCGCGCGCTCTCCCATCCATCCGGAGTCACCTAGTGCAG,8870 fluorescence intensity (a.u.)
13,GGGTGACGGGAGCAGCGGCGCGCGGGTGGTGGGGCTTGGACGGAGTCACCTAGTGCAG,10700 fluorescence intensity (a.u.)
14,GGGCGCCGGTATGCTTCTTCCATTCCACCTATGTGTTTCTCGGAGTCACCTAGTGCAG,9490 fluorescence intensity (a.u.)
15,CGGAGGCATGGGGAGGCTGCTGCGGCGCCAATTGTGGCCACGGAGTCACCTAGTGCAG,8860 fluorescence intensity (a.u.)
16,ATCACTCTTCTTGGTCGTTCTTGCCATTCTTGTACCGCGACGGAGTCACCTAGTGCAG,18200 fluorescence intensity (a.u.)
17,ATTACCACTGATGCTGCTTGGTTCGCAATACTTGCTTCTTCGGAGTCACCTAGTGCAG,9730 fluorescence intensity (a.u.)
18,TTCTCTTGCTTCCTTTTTGGTCATTTGAGATAGCTTTATCCGGAGTCACCTAGTGCAG,10300 fluorescence intensity (a.u.)
19,ATTTGATTTATTGTTAAATATACTTTCATGTACACATATACGGAGTCACCTAGTGCAG,8240 fluorescence intensity (a.u.)
20,ATTTTTGACGCCGTTGACTTTTTTTAAATATGTTTGACCGCGGAGTCACCTAGTGCAG,46900 fluorescence intensity (a.u.)
21,CGTGGTGGTGGTAGGGGAGGGGATGGATGATATGGCGTGACGGAGTCACCTAGTGCAG,22400 fluorescence intensity (a.u.)
22,GCCATTATATCTGCAGTTCTTTTCTGTGCTAAAATTTTAGCGGAGTCACCTAGTGCAG,17100 fluorescence intensity (a.u.)
